# Screening results deposited in PubChem BioAssay by National Center for Advancing Translational Sciences (NCATS).
# Hits are enriched below; roughly 11% of the tested compounds scored in any of these assays.
# JMJD2A Tudor – blocks the human JMJD2A Tudor domain; O75164; Potency, µM (highest dose often 114 µM), without a hit: at the top dose activity change, negative = inhibition, most hits filed as inhibitors; 4.4% of 390,000 active; AlphaScreen JMJD2A-Tudor / H3K4me3 peptide binding; AID 504339; further: on the % scale 0 is the no-effect control and ±100 the full control effect; nearly all actives have a fitted effect of over 50% in size
# L3MBTL1 inh – inhibitors of human L3MBTL1 | 0.66% of 230,000 active | Potency, µM (doses to about 57.1 µM), inactives show at the top dose activity, negative = inhibition, most hits filed as inhibitors | AID 485360 | Q9Y468 | AlphaScreen L3MBTL1–H3K9me1 peptide binding; further: on the % scale 0 is the no-effect control and ±100 the full control effect; nearly all actives have a fitted effect of over 60% in size
# Target sequence (Q9Y468 whole entry, looked up): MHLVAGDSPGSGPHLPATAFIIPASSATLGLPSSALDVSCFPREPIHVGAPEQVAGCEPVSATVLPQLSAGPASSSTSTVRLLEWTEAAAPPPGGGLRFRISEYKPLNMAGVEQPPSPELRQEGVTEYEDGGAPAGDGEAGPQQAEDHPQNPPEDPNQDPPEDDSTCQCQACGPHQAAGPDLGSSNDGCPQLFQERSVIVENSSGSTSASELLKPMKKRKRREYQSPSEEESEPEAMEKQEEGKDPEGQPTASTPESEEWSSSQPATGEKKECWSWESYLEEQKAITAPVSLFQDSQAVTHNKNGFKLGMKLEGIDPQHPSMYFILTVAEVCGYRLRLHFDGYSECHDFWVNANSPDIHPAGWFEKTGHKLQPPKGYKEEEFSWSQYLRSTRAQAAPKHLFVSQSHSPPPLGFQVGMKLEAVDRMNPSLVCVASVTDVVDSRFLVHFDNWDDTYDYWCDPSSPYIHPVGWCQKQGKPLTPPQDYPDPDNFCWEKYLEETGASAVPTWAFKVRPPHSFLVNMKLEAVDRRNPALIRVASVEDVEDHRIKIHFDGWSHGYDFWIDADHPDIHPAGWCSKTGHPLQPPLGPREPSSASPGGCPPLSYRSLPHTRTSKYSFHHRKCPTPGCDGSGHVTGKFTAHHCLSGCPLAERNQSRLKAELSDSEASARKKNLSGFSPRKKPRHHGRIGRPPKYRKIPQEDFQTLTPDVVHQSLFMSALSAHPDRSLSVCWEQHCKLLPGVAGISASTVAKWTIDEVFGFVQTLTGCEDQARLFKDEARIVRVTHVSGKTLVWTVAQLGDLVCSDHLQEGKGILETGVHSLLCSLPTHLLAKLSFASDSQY
#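 AlphaScreen proximity signal between nickel-chelate acceptor and streptavidin donor beads (final 10 ug/mL) reports binding of 50 nM L3MBTL1 to 75 nM biotin-H3 K9me1 peptide; complex incubated with compounds 30 min at room temperature; cefsulodin titration as control.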
# G9a inh – inhibitors of human histone lysine methyltransferase G9a; Q96KQ7; 8.8% of 350,000 active; G9a H3K9 monomethylation, AlphaScreen, 2 h; Potency, µM (highest dose often 102 µM), for the others: at the top dose activity, negative = inhibition, actives largely listed as inhibitors; AID 504332; further: on the % scale 0 is the no-effect control and ±100 the full control effect; nearly all actives have a fitted effect of over 75% in size
#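 Quantitative HTS format: methyltransferase activity on a biotin-tagged H3K9 peptide is measured by AlphaScreen, using a rabbit anti-monomethyl-H3K9 antibody with streptavidin donor and anti-IgG acceptor beads. Final levels are 20 nM enzyme, 500 nM peptide, 20 uM SAM; 2 h RT.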
# HP1b chromo inh – blocks HP1-beta chromodomain binding to methylated histone tails. 0.56% of 390,000 active. Potency, µM (titrated, usually from 114 µM), without a hit: at the top dose activity change, negative = inhibition, most hits filed as inhibitors. AlphaScreen HP1-beta / biotin-H3K9me3 peptide binding. P83916; further: nearly all actives have a fitted effect of over 70% in size
#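 AlphaScreen: HP1-beta (50 nM) preformed 30 min with biotin-H3(1-18)K9me3 peptide (50 nM) in PBS pH 7.4, 0.01% Tween-20. Compound added for 30 min at RT, then streptavidin donor/nickel chelate acceptor beads (10 ug/mL) for 30 min.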
# BAZ2B block – BAZ2B (human) inhibition | Potency, µM (doses to about 114 µM), for inactives: top-dose activity change, negative = inhibition, most hits filed as inhibitors | 4.4% of 360,000 active | Q9UIF8 | AID 504333 | AlphaScreen BAZ2B-H3K14Ac peptide displacement; further: on the % scale 0 is the no-effect control and ±100 the full control effect; nearly all actives have a fitted effect of over 60% in size
#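 AlphaScreen displacement: compounds (up to 110uM) incubated 30 min at room temperature with a preformed 50 nM BAZ2B/50 nM biotinylated H3K14Ac peptide complex in PBS pH 7.4 with Tween-20. Donor and acceptor beads at 10 ug/mL final added, 20 min light-protected before reading.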
# Active calls of the source: *; ? = inconclusive; / = not tested or not shown; [ ] = dose if it differs, or a comment. The call rests on the fitted dose curve; in most records, active means well fitted inhibition curve with a large enough effect; inconclusive means small, poorly fitted or top-dose-only effect; inactive means no such curve, though single readings can be large or run the other way. Potency means the concentration at half of the fitted maximal effect.
SMILES,JMJD2A Tudor,L3MBTL1 inh,G9a inh,HP1b chromo inh,BAZ2B block
CC(Sc1nc(N)c2c3c(sc2n1)CSC(C)(C)C3)C(=O)Nc1ccccc1 (stereo not drawn),11µM*,-2%,-20%,?,-7%
CCN(CC)C(=O)CSc1nnc(-c2ccccc2)o1,-4%,/,79µM*,26%,12%
S=C(c1ccc(-c2cc(Cl)ccc2Cl)o1)N1CCCCC1,?,-3%,?,?,28µM*
CCN(CC)c1ccc(NC(=O)c2ccccc2OCC(=O)OC)cc1,20µM*,-23%,/,?,32µM*
CCOC(=O)c1ccc(N2CCN(c3cc(C)ccc3C)CC2)c(N)c1,?,/,45µM*,3%,?
CC(=O)N1c2ccccc2Sc2ccccc21,-5%,0%,12%,16%,6%
CCn1c(SC)nnc1-c1nn(-c2ccccc2)ccc1=O,4µM*,11%,5µM*,?,?
O=C(CCOc1ccccc1)N(Cc1cccnc1)c1nc2c(F)cc(F)cc2s1,-18%,/,-21%[59 µM],39%,1%
O=[N+]([O-])c1ccc(Cl)c(/C=N/n2c(C3CCCCC3)n[nH]c2=S)c1,?,7%,?,3%,-2%
O=S(=O)(O)c1ccc(N=NNc2ccc(Br)cc2)cc1,-20%,/,25µM*,8%,-20%
COC(=O)Cc1c[nH]c2cccc(OCC(O)CN(Cc3ccc([N+](=O)[O-])cc3)C(C)(C)C)c12 (stereo not drawn),?,-12%,/,?,71µM*
CC(C)n1c(-c2ccc(C(C)(C)C)cc2)n[nH]c1=S,28µM*,-1%,2.5µM*,15%,-31%
O=C(N/N=C/C=C\c1ccccc1[N+](=O)[O-])c1ccncc1,-9%,/,-35%,16%,18%
COC(=O)c1sc(-c2ccc(Cl)cc2)cc1NC(=O)c1ccccc1C(=O)O,-17%,/,/,-7%,?
Cc1cc(Cl)cc(C)c1OCCNCc1ccccc1,0.79µM*,11%,7.9µM*,?,71µM*
CCOC(=O)/C(C#N)=C/c1c(N2CCN(CC)CC2)nc2c(C)cccn2c1=O,-16%,/,?,24%,-3%
O=C(CSc1ccc([N+](=O)[O-])cn1)Nc1nccs1,1%,/,3%,40%,-6%
COC(=O)C1=C(O)/C(=C/c2cccc(OC)c2O)N=C1C,0%,-6%,?,9%[57 µM],-25%
O=C(N=C1c2ccccc2CN1c1ccccc1)c1cccc([N+](=O)[O-])c1,?,-4%,50µM*,-22%,-33%
COc1cccc(N2CCN(C(=O)c3cnn(-c4ccccc4Cl)c3C3CCN(C(=O)OC(C)(C)C)CC3)CC2)c1,?,/,?,25%,-19%[57.1 µM]
COc1ccc2nc(C)cc(SCC(NC(C)=O)C(=O)OC(C)C)c2c1 (stereo not drawn),-6%,-2%,40µM*,49%,-2%
O=C(NC(=S)Nc1ccccc1N1CCCC1)c1ccc(F)cc1,35µM*,-5%[11.4 µM],32µM*,50µM*,25µM*
COc1cccc(-c2nn3c(-c4ccccn4)nnc3s2)c1,79µM*,?,-15%,63%,59%
CC(=O)NC1=C(Nc2ccc(N(C)C)cc2)C(=O)c2ccccc2C1=O,?,/,32µM*,?,40µM*
CC(=O)c1cc(CN2CCC(N3CCC(C(=O)N4CCCC4)CC3)CC2)cs1,4%[11.4 µM],-12%,11µM*,32%,-35%
SMILES,JMJD2A Tudor,L3MBTL1 inh,G9a inh,HP1b chromo inh,BAZ2B block
COCCCN=C(c1ccco1)n1c(=S)nc(-c2ccco2)n(CCCOC)c1=S,56µM*,?,7.9µM*,22µM*,?
CCN(C(=O)c1cn(-c2cccc(OC)c2)c(=O)c2ccccc12)c1ccccc1C,-12%,/,-4%[59 µM],16%,4%
O=C1NC(=O)C2C1C(c1cccs1)NN2Cc1ccccc1 (stereo not drawn),-28%,9%,50µM*,14%,?
COc1cc(CN(C(=O)c2ccco2)C2CCS(=O)(=O)C2)cc(OC)c1OC (stereo not drawn),0%,/,-8%,22%,-14%
CCOC(=O)c1cnc2nc[nH]n2c1=O,-27%,33%,56µM*,25%,16%
COc1c(-c2ccc(O)c(O)c2)oc2cc(O)cc(O)c2c1=O,?,/,-22%[12.7 µM],2%,35µM*
CCN=c1scc(C)n1/N=C/c1ccc(O)c(O)c1O,45µM*,32µM*,5µM*,?,22µM*
COCCCn1c(SCC(=O)NCc2ccccc2)nc2c(sc3ccccc32)c1=O,-19%,/,4%[59 µM],11%,0%
COC(=O)CN1C(=O)CSc2ccc(S(=O)(=O)Nc3cccc(Cl)c3C)cc21,-9%,/,-8%[59 µM],37%,-9%
CCOc1ccc(NC(=O)CN(C)C(=O)c2cc(C)on2)cc1OCC,-10%,6%,?,17%,2%
COc1ccc(-c2nc3cnc(N4CCNCC4)nc3n(CCC#N)c2=O)cc1,/,/,6%[12.7 µM],/,/
Cc1ccc2c(c1)-n1c(nc3cc(Cl)ccc3c1=O)C(CC(C)C)NC2=O (stereo not drawn),/,1%,/,/,/
CCn1c(-c2nn(-c3ccc(C)cc3)ccc2=O)n[nH]c1=S,7.9µM*,-6%[11.4 µM],?,30%,-38%
CCOc1cc(C2CC(=O)NC(SCC)=C2C#N)ccc1O (stereo not drawn),-4%,/,50µM*,41%,-4%
COCCN(C(C)=O)c1nnc(-c2cnccn2)s1,-2%,-8%,22%[59 µM],39%,2%
Cn1cnc2c(=O)oc3ccc(S(=O)(=O)N4CCN(c5cccc(C(F)(F)F)c5)CC4)cc3c21,-15%,/,-34%[59 µM],3%,-9%
C=CCN(C(C(=O)OC)C(C)C)S(=O)(=O)C=C (stereo not drawn),4%,/,/,30%,/
CCOC(=O)COc1ccc2c(C)c(CCN(CC)CC)c(=O)oc2c1Cl,/,/,-35%[12.7 µM],/,/
S=c1[nH]nc(-c2cc(-c3ccccc3)n[nH]2)n1/N=C/c1cccs1,?,-17%,1.6µM*,10%,-27%
Nc1nc(SCC(=O)N2CCN(c3ccccc3)CC2)n[nH]1,-1%,/,40µM*,39%,-18%
C=C(c1cccc2ccccc12)P(=O)(O)O,?,?,16µM*,47%,13%
Cc1ccc(C)c(CNC(=O)CN2C(=O)CSc3ccc(S(=O)(=O)N(C)C)cc32)c1,-20%,/,-6%[59 µM],9%,1%
COc1ccc(S(=O)(=O)N(C)CC(=O)Nc2ccccc2SC)cc1,-5%,6%,72%[59 µM],31%,38%
O=C(NC(=S)Nc1cc(S(=O)(=O)N2CCOCC2)ccc1N1CCOCC1)c1ccco1,-14%,-5%,-27%,36%,-30%
Cc1ccc(CSc2ccc(-c3ccco3)nn2)cc1,-3%,-3%,18µM*,36%,-36%
CNC(=O)N(O)C1N(C)C(=O)N(CC(=O)OC)C1(C)C (stereo not drawn),16µM*,3%,-38%[59 µM],13%,9%
Nc1nnc(SCC(=O)N2CCN(c3ccccc3)CC2)s1,-5%,-4%,50µM*,42%,2%
COc1ccc(C(=O)NC(=S)N2CCN(c3ccccc3O)CC2)cc1,-20%,-7%,/,18%,/
